In PubChem BioAssay (NCI):
The panel holds about 83,000 compounds, 20% with a hit somewhere; the sample as a whole holds those more often.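 How to read the values: 0–100, growth inhibition (40 = 60% inhibited); 0, no net growth; -100 to 0, cell death (-40 = 40% of starting cells died; -100 = all dead).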 Calls of active or inactive are those of the source.

Test system: MDA-MB-435 melanoma
Test: NCI-60 one-dose screen, 48 h (100 = growth as untreated, 0 = no growth, -100 = all killed)
Conditions: 10 µM unless noted
Protocol: Growth inhibition of the MDA-MB-435 human Melanoma tumor cell line is measured as a screen for anti-cancer activity. Cells are grown in 96 well plates and exposed to the test compound for 48 hours. Compounds are tested at a single concentration, which is 10^-5 M for most compounds. The reported endpoint is percent growth (GI% or GIPRCNT), where numbers from 0 - 100% represent growth inhibition, and numbers from -100% - 0 represent cell death. For example, a value of 40 represents 60% growth inhibition. A value of 0 means no net growth occurred over the course of the experiment. A value of -40 indicates 40% of cells at the beginning of the experiment died by the end of the experiment. A value of -100 means all cells are dead at the end of the experiment.
NCI-60 Human Tumor Cell Lines Screen was performed using the standard one-dose NCI protocol, which is described in more detail at https://dtp.cancer.gov/discovery_development/nci-60/default.htm.
Compounds with GIPRCNT values below 10 were considered active. Activity score was based on GIPRCNT using the following formula: […]
Score is 0 for GIPRCNT values of 100 or above, 50 for GIPRCNT values of 0, and 100 for GIPRCNT values of -100.

Compound	growth
O=C(CSc1nc2ccc([N+](=O)[O-])cc2[nH]1)Nc1ccc(F)c(Cl)c1	15.5% (inactive)
O=c1[nH]c(CN2CCN(c3cccc(Cl)c3)CC2)nc2cc(Cl)ccc12	103% (inactive)
COCc1nc2ccccc2[nH]1	102% (inactive)
COc1ccc(C(=O)c2nccc3cc(OC)c(OC)cc23)cc1OC	119% (inactive)
c1ccc(-c2nnc(-c3c[nH]c4ncccc34)s2)cc1	94.8% (inactive)
NS(=O)(=O)c1ccc(CCN2C(=O)/C(=C\c3ccccc3)C=C2c2ccc(Cl)cc2)cc1	99.8% (inactive)
COc1ccc(C(=O)CSc2nccc(Nc3ccc(C(=O)O)cc3)n2)cc1	106% (inactive)
CC1(C)C(=O)/C(=C\c2ccco2)C[C@]2(C)[C@H]3CC=C4[C@@H]5C[C@](C)(C(=O)O)CC[C@]5(C)CC[C@@]4(C)[C@]3(C)CC[C@@H]12	-75.1% [100 µM] (active)
CCN1c2ccccc2C(Cl)(c2ccc(N(C)C)cc2)c2ccccc21	23.3% (inactive)
CC1(C)CC[C@]2(C(=O)O)CC[C@]3(C)C(=CC[C@@H]4[C@@]5(C)C/C(=C/c6ccco6)C(=O)C(C)(C)[C@@H]5CC[C@]43C)[C@@H]2C1	-70.6% [100 µM] (active)
CCOC(=O)COc1c(C)cc(SSc2cc(C)c(OCC(=O)OCC)c(C)c2)cc1C	114% (inactive)
CSc1nc(=S)c2nc(SC)n(-c3ccccc3)c2[nH]1	103% (inactive)
O=C(Nc1cccc2ccccc12)c1cc2ccccc2cc1O	0.191% (active)
COc1cc(Cl)cc(-c2nn(C(=O)NS(=O)(=O)c3ccccc3)cc2-c2ccncc2)c1	91% (inactive)
COC(=O)[C@@H](NC(=O)NC(=O)NC(=O)CI)C(C)C	90.5% (inactive)
CN(C)CCOc1ccc(/C(=C(/CCCl)c2ccccc2)c2ccccc2)cc1	-7.62% (active)
C=C(C)[C@@H]1CC[C@]2(C(N)=O)CC[C@]3(C)[C@H](CC[C@@H]4[C@@]5(C)C/C(=C/c6cccnc6)[C@H](O)C(C)(C)[C@@H]5CC[C@]43C)[C@@H]12	9% [100 µM] (active)
Cn1cc(-c2nnc(-c3cn(C)c4ncc(Br)cc34)s2)c2cc(Br)ccc21	92.1% (inactive)
Cc1cccc(C[C@H](NC(=O)Nc2ccc(C)cc2F)C(=O)N[C@@H]2C(=O)N3C[C@H](O)C[C@H]3C(=O)N3CCN(C)C[C@H]3C(=O)N[C@@H](C)C(=O)N3C[C@H](C)C[C@H]3C(=O)O[C@H]2C)c1	21.8% (inactive)
C=CCCC1(C)NC(=O)NC1=O (stereo not given)	99.4% (inactive)

Compound	growth
COc1ncc(-c2ccc3nccc(C#CCCCCC(=O)O)c3c2)cc1NS(=O)(=O)c1ccc(F)cc1F	29.5% (inactive)
Cc1cc(NN=C(c2ccc(O)cc2)c2ccc(O)cc2)c([N+](=O)[O-])cc1[N+](=O)[O-]	47.5% (inactive)
CCc1ccc(NC(=O)N[C@@H](Cc2cc(F)cc(F)c2)C(=O)N[C@@H]2C(=O)N3C[C@H](O)C[C@H]3C(=O)N3CCOC[C@H]3C(=O)N[C@@H](C)C(=O)N3C[C@H](C)C[C@H]3C(=O)O[C@H]2C)cc1	21.5% (inactive)
O=C(Oc1ccc(Cl)cc1[N+](=O)[O-])Oc1ccc(Cl)cc1[N+](=O)[O-]	120% (inactive)
Cc1ccc(S(=O)(=O)Oc2ccc(Br)cc2Br)cc1	-46% (active)
COc1cc(NN=C(c2ccc(O)cc2)c2ccc(O)cc2)c([N+](=O)[O-])cc1[N+](=O)[O-]	95.6% (inactive)
O=C1/C(=C\c2cccn2Cc2ccccc2)c2ccccc2N1c1c(Cl)cccc1Cl	91% (inactive)
N#CCCc1c[nH]c2ccccc12	101% (inactive)
C[C@H]1[C@H](C)CC[C@]2(C(=O)N3CCN(C)CC3)CC[C@]3(C)C(=CC[C@@H]4[C@@]5(C)C/C(=C/c6ccco6)C(=O)C(C)(C)[C@@H]5CC[C@]43C)[C@H]12	42.6% [100 µM] (inactive)
CCCc1cc2cc(-n3nc(C)c4c3CC(C)(C)CC4=O)cc(NC3CCSCC3)c2c(=O)[nH]1	26.5% (inactive)
COc1ccc(/C=C/C=C\C(=O)c2ccc(-n3ccnc3)cc2)cc1	92.8% (inactive)
O=C(Nc1ccc(F)cc1)c1ccccc1	97.3% (inactive)
CSc1nc(N)c(N=Nc2ccc(S(=O)(=O)Nc3nnc(C)s3)cc2)c(=O)[nH]1	128% (inactive)
Ic1ccc2[nH]cc(SSc3c[nH]c4ccc(I)cc34)c2c1	24.3% (inactive)
O=C1NC(=O)C(Cc2ccc(OCc3ccc(-c4cc(F)c(F)c(F)c4)cc3)cc2)S1 (stereo not given)	99% (inactive)
CC(C)C1=NOC(=O)C1=Cc1cn(-c2cccnc2)nc1-c1ccccc1	95.1% (inactive)
Cc1cccc(/C=C2\N=C(c3ccccc3)N(c3ccc(S(N)(=O)=O)cc3)C2=O)c1	92.3% (inactive)
Cn1cc(-c2noc(C(=O)c3cn(C)c4ncc(Br)cc34)n2)c2ccccc21	99.9% (inactive)
O=C(O)CC1CCCCC1c1ccccc1 (stereo not given)	115% (inactive)
COc1cc(/C=C/C(=O)/C=C/c2ccc(-n3ccnc3)cc2)ccc1O	-9.19% (active)
